Results reported in PMC12136788.
Whole data set: some 24,000 sequences, median “enrichment r” near 0.99, cut for the highest 2% near 3.7. The full list was thinned out, with the highest values kept by preference.

T1: UNK ZnF1-3 (human, UniProt Q9C0B0 31-174)
T1 sequence: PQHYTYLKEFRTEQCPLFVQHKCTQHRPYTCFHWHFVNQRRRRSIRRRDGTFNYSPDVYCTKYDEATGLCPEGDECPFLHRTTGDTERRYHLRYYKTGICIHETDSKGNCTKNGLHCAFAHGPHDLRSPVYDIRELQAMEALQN

B1: chr14:57575763:57575764:+_ENSMUSG00000021945_ENSMUST00000022511|mus_hu|FALSE|FALSE (ssRNA)
RNA: GGGAGUUCUACAGUCCGACGAUCCACUGUUUUCAGGCCAAAAUACUUAGUGUUAAAGUAGAACAGUGUAUUCAGAAGAGCUACUGGAGAGUGUGAUCCUAGUUGUUUUAUCCUCCAGAGAUAGUCUUCUUCAACUCGAGAGAACAACAGAGGAUUGAGCAUCA
B2: chr1:183495733:183495734:+_ENSG00000116698_ENST00000515829|hu_hu|FALSE|FALSE (ssRNA)
RNA: GGGAGUUCUACAGUCCGACGAUCGGAAGACUUCACACGGCAUGGUAAAUCUACAUUAAAUACUGUACACAGUUCUUGUAAUAACUGAGUAUAGAAGCCACUAGCUGCCUCUAGGAACAGAGAAAGGUUUGCCUGAACUUCACUCAACAGAGGAUUGAGCAUCA
B3: chr12:58340223:58340224:+_ENSMUSG00000079104_ENSMUST00000139049|mus_mus|motif|central (ssRNA)
RNA: GGGAGUUCUACAGUCCGACGAUCCUGUAUUUUGGAGCAGUGUUUCAUCUUGUCUUCCUGAGGUAUGGUAUUGGUAACGGCGGCUGCUUCAAAGCAUGCAUUGUUGAUGCGAGAAAUGGCAGGGCCAGAGAAGAUUCCAUGCGUCAACAGAGGAUUGAGCAUCA
B4: chr12:39763582:39763583:-_ENSG00000139116_ENST00000544797|hu_mus|hu_hu_hu_mus_False|18_58 (ssRNA)
RNA: GGGAGUUCUACAGUCCGACGAUCCUCUAGGAACUGGGCAUUCACUUUGAAUUCAGGAGGGGGCAGCCCGUUUUUAAUUGCUAUGUGCUUUUUCUCAUCAAUACUCUUGAACAGGUGUUUAACAGCUCGAGAGAUGAUGCCCUGCAACAGAGGAUUGAGCAUCA
B5: chr2:74756847:74756848:-_ENSG00000115307_ENST00000377526|hu_hu|FALSE|FALSE (ssRNA)
RNA: GGGAGUUCUACAGUCCGACGAUCGCCGCCAUUUUCGCGCCCGGCCGCAGGGGCUCUUGGGAAGGCGGAGUCUUUGGGCAUCCGCCCGGGGUGAGGGGACCCGAAGUCCUGAGGCGCGCCGGAAGGGCUAGCGGUCCCAGCAUACAACAGAGGAUUGAGCAUCA
B6: 138058580_138059465_3786_CDS_ENSMUSG00000041642_ENSMUST00000075164|mouse|control|control (ssRNA)
RNA: GGGAGUUCUACAGUCCGACGAUCGGAGGCCAGGGACUUGGUGAUGUUCUUGGUAGAGCUGUCCAAUGGGGGUCCUAGGCACUCCGCAGACACGGCCUUCAUCUGUGCGGAUAGCUUGGGCUCACCCUUGAACUUGAAGUCAUCCAACAGAGGAUUGAGCAUCA
B7: chr8:104447970:104447971:+_ENSG00000164934_ENST00000297579|hu_hu|hu_hu_hu_mus_False|78_98 (ssRNA)
RNA: GGGAGUUCUACAGUCCGACGAUCAUACACUUCCCUGCUUCGACUUUUGUCCACAGGAAAGAUUCGAAUAGACUUAUCAAAGCUGGCAGACACAAAUUCCUUCCCAGUGGGAGAGUAGUCCACAUCAAGUACUGCAGACACGUGCAACAGAGGAUUGAGCAUCA
B8: chr15:78454051:78454052:+_ENSG00000166411_ENST00000558554|hu_mus|FALSE|FALSE (ssRNA)
RNA: GGGAGUUCUACAGUCCGACGAUCAUGCUCAAUUCCACUGUAUUCUCCUUCCGUGUUCUCUCGGAUGGUGACGAUAUUUACAUCCGUGUAAGGGGUUUUAUAACCUUCAAUUGAGACACAUGGCCGGACAUUGGCAUAAAGGUCCAACAGAGGAUUGAGCAUCA
B9: chr11:93987321:93987322:+_ENSMUSG00000020859_ENSMUST00000103168|mus_mus|motif|central (ssRNA)
RNA: GGGAGUUCUACAGUCCGACGAUCUACAAAGUUACAUUCCGAACCCCAGGGAUUCCAUAAUAGAAAUAAAUACUGAAAUAACGGCAUUGCUAAAUGAGCUUUUUACGCAUAGAAAUGAAGCCGUGGCCUCUAAAGACAGCAAAUCAACAGAGGAUUGAGCAUCA
B10: chr6:135286264:135286265:-_ENSG00000112339_ENST00000367826|hu_hu|FALSE|FALSE (ssRNA)
RNA: GGGAGUUCUACAGUCCGACGAUCUUUGCCAGUUGGCAACUUAGAAUUUUUGCAGAGGUGAUUAUUAAUACUUCUUUGCAGCUAAUUUUAGCUUUAAUUUUUCUCUCUCAUCUAAAAACAUAUCAAUUGCACAUUGUUCCUUUGCAACAGAGGAUUGAGCAUCA
B11: chr10:122431106:122431107:-_ENSMUSG00000034602_ENSMUST00000073792|mus_mus|FALSE|FALSE (ssRNA)
RNA: GGGAGUUCUACAGUCCGACGAUCAAUAUUUUCAAAAUGUUGCCACUCUUACUAUUUUGAUACUUUAUCAGUGAUAGUCCUAUUCUUUAAUUCACAAGUGAGUAUAUCAAAAUAUAAAAAAUACACGGCUUGAGUCAUUUUUUUCAACAGAGGAUUGAGCAUCA
B12: chr14:73742652:73742653:-_ENSG00000133961_ENST00000557597|hu_mus|FALSE|FALSE (ssRNA)
RNA: GGGAGUUCUACAGUCCGACGAUCCUAACCCGCUCACUUUUGGCAAGAUUACUUACAACUCAUACUUUUUAAUAUUGAGAACUAUUUAAAAUAUUCUAGGUGCAUAAAAAUAAAGAUUUUGGCUUUUUGAUAUAUAUAUAUAUACAACAGAGGAUUGAGCAUCA
B13: chr17:65740002:65740003:+_ENSG00000130935_ENST00000581375|hu_hu|hu_hu_hu_mus_False|68_98 (ssRNA)
RNA: GGGAGUUCUACAGUCCGACGAUCAACAAAUCUUUCUCUGGAUGAAGAACAGGAAGAUUCAUAUUAACUUUAUAAAAUAUCCAUCAAGUUAGGUGUGGUGGCCACACCUUUACUCCCAGCACUUUGGGAGGUGGAUCUCUGAGUCAACAGAGGAUUGAGCAUCA
B14: chr14:73742652:73742653:-_ENSG00000133961_ENST00000557597|hu_hu|motif|central (ssRNA)
RNA: GGGAGUUCUACAGUCCGACGAUCCCCCUUUACCUUUGGCAAGAUUACUUACAACUCAUACAACUUCUUAAUAUCUGAGAACGGUUUAAAAUAUUCUAAAUGCAUAAAAAUAAAGAUUUUGGCUUUUGAUAUAUAUAAUAUUUACAACAGAGGAUUGAGCAUCA

The binders below were run against T1, UNK ZnF1-3 (assay: nsRBNS (natural sequence RNA bind-n-seq); RBNS binding buffer (assumed for nsRBNS): 25 mM Tris pH 7.5, 150 mM KCl, 3 mM MgCl2, 0.01% Triton X-100, 500 ug/ml BSA, 20 U/ml SUPERase-In, 4 C; UNK is unkempt and MSI1 is Musashi-1; names of the RNAs are library labels; protein concentration not given here; high values mean tight binding).
In the case of B1, the binding signal is reported as 1.1 enrichment R.
With B2 the binding signal was 1.13 enrichment R.
With B3 the binding signal was 0.938 enrichment R.
B4 gave a binding signal of 1.58 enrichment R.
B5 showed a binding signal of 0.69 enrichment R.
Binder B6 has a binding signal of 0.543 enrichment R.
For B7, the binding signal was 0.994 enrichment R.
Work on B8 yielded a binding signal of 0.781 enrichment R.
B9 gave a binding signal of 1.35 enrichment R.
B10 was tested, and the binding signal was 0.804 enrichment R.
B11 was tested, and the binding signal was 0.965 enrichment R.
Work on B12 yielded a binding signal of 6.08 enrichment R.
Work on B13 yielded a binding signal of 1.02 enrichment R.
Binder B14 has a binding signal of 3.97 enrichment R.
